For 6 molecules, outcome and AC50 results are on record in PubChem BioAssay (EPA / NIEHS).

Common to all, as to conditions: mRNA level, 48 h; actives raise or lower the signal
Read-out in one assay: CYP2C8 (gene 1558)
The experiment in a line: LTEA_HepaRG_CYP2C8: Life Technologies and Expression Analysis (LTEA) Assay for CYP2C8 using HepaRG (AID 2283483). The essentials:
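CYP2C8 expression measured by TaqMan qRT-PCR and normalized to three housekeeping genes. HepaRG cultures were treated for 48 h with an eight-point half-log series topping at 100 uM, vehicle 0.5% DMSO, duplicates; fitted both directions against DMSO.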

Read-out in the next assay: CYP2C9 (gene 1559)
The experiment in a line: LTEA_HepaRG_CYP2C9: Life Technologies and Expression Analysis (LTEA) Assay for CYP2C9 using HepaRG (AID 2283484). A digest of the protocol: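 CYP2C9 transcript level, quantified by TaqMan qRT-PCR against three housekeeping genes, was fitted bidirectionally relative to 0.5% DMSO. HepaRG cultures were treated 48 h, in duplicate, at eight half-log concentrations topping at 100 uM.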

Read-out in the next assay: CYP2E1 (gene 1571)
The experiment in a line: LTEA_HepaRG_CYP2E1: Life Technologies and Expression Analysis (LTEA) Assay for CYP2E1 using HepaRG (AID 2283485). A digest of the protocol: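 Readout is qRT-PCR of CYP2E1 mRNA, normalized to three housekeeping genes and fitted bidirectionally against 0.5% DMSO. HepaRG cells were dosed 48 h at eight concentrations, highest 100 uM with half-log dilutions.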

Read-out in a further assay: CYP4A11 (gene 1579)
Description: LTEA_HepaRG_CYP4A11: Life Technologies and Expression Analysis (LTEA) Assay for CYP4A11 using HepaRG (AID 2283486). A digest of the protocol: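 CYP4A11 transcript levels were quantified by TaqMan qRT-PCR after HepaRG human liver cells were treated for 48 hours with test chemicals (top 100 uM, half-log dilutions, 0.5% DMSO). Gain or loss of signal was fitted relative to DMSO.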

Read-out in assay [1]: Cytochrome P450 3A4 (Homo sapiens) (UniProt P08684)
The experiment in a line: LTEA_HepaRG_CYP3A4: Life Technologies and Expression Analysis (LTEA) Assay for CYP3A4 using HepaRG (AID 2283487). A digest of the protocol:
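In a human hepatic line (HepaRG), duplicate wells were treated 48 h with up to 100 uM chemical in half-log dilutions. Endpoint: CYP3A4 mRNA induction or loss relative to 0.5% DMSO vehicle, by qRT-PCR.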

Read-out in assay [2]: DNA damage-inducible transcript 3 (DDIT3), DDIT3 (gene 1649)
Description: LTEA_HepaRG_DDIT3: Life Technologies and Expression Analysis (LTEA) Assay for DNA damage-inducible transcript 3 (DDIT3) using HepaRG (AID 2283488). The essentials: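 Cells are human HepaRG liver cells treated for 48 h with eight half-log concentrations up to 100 uM in 0.5% DMSO. Transcript levels come from qRT-PCR normalized to three housekeeping genes, with activity fitted in both directions relative to vehicle.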

Read-out in assay [3]: Pro-epidermal growth factor (Homo sapiens) (UniProt P01133)
The experiment in a line: LTEA_HepaRG_EGF: Life Technologies and Expression Analysis (LTEA) Assay for Epidermal growth factor (EGF) using HepaRG (AID 2283489). The essentials: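 qRT-PCR readout of EGF transcript after 48 h chemical exposure of HepaRG cells; eight concentrations from 100 uM down in half-log steps, duplicate wells, 0.5% DMSO vehicle. Bidirectional curve fitting against DMSO baseline.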

Read-out in assay [4]: Early growth response protein 1 (EGR1) transcription factor, EGR1 (gene 1958)
The experiment in a line: LTEA_HepaRG_EGR1: Life Technologies and Expression Analysis (LTEA) Assay for Early growth response protein 1 (EGR1) transcription factor using HepaRG (AID 2283490). A digest of the protocol: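 EGR1 transcript levels quantified by qRT-PCR (Fluidigm arrays) against three housekeeping genes after 48 h chemical exposure of HepaRG cells. Eight-point half-log series topping at 100 uM, 0.5% DMSO vehicle, analyzed for gain or loss.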

Read-out in assay [5]: Ezrin (EZR), EZR (gene 7430)
Description: LTEA_HepaRG_EZR: Life Technologies and Expression Analysis (LTEA) Assay for Ezrin (EZR) using HepaRG (AID 2283491). The essentials: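 Gain or loss of EZR mRNA is scored relative to 0.5% DMSO in human HepaRG cultures treated 48 h with test chemicals in duplicate, eight half-log concentrations from 100 uM.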

Read-out in assay [6]: Cytochrome P450 3A7 (Homo sapiens) (UniProt P24462)
Description: LTEA_HepaRG_CYP3A7: Life Technologies and Expression Analysis (LTEA) Assay for CYP3A7 using HepaRG (AID 2283492). The essentials: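 CYP3A7 transcript levels were read by TaqMan qRT-PCR on Fluidigm arrays after 48 h chemical exposure of human HepaRG cells, with housekeeping-gene normalisation. Eight half-log concentrations up to 100 uM in 0.5% DMSO were tested in duplicate.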

Read-out in assay [7]: Fatty Acid-Binding Protein 1 (FABP1), FABP1 (gene 2168)
Description: LTEA_HepaRG_FABP1: Life Technologies and Expression Analysis (LTEA) Assay for Fatty Acid-Binding Protein 1 (FABP1) using HepaRG (AID 2283494). A digest of the protocol:
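FABP1 expression by TaqMan qRT-PCR, normalised to three housekeeping genes, in HepaRG cells after 48 h chemical treatment. Eight-point half-log series topping at 100 uM in 0.5% DMSO, duplicates; gain or loss fitted relative to vehicle.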

Read-out in assay [8]: Cytochrome P450 4A22 (Homo sapiens) (UniProt Q5TCH4)
Description: LTEA_HepaRG_CYP4A22: Life Technologies and Expression Analysis (LTEA) Assay for Cytochrome P450 4A22 (CYP4A22) using HepaRG (AID 2283495). A digest of the protocol:
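HepaRG, 48 h post-plating -> serum-free induction medium; dosed 48 h, duplicate, 8 conc. (100 uM top, half-log), 0.5% DMSO. Readout: CYP4A22 mRNA by qRT-PCR, ACTB/GAPDH/POLR2A normalization; gain/loss fit relative to DMSO.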

Read-out in assay [9]: Cytochrome P450 7A1 (Homo sapiens) (UniProt P22680)
Description: LTEA_HepaRG_CYP7A1: Life Technologies and Expression Analysis (LTEA) Assay for Cytochrome P450 7A1 (CYP7A1) using HepaRG (AID 2283496). The essentials: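 HepaRG, 48 h exposure, 8-pt half-log series from 100 uM, 0.5% DMSO vehicle, duplicates. Readout: TaqMan qRT-PCR mRNA vs three housekeeping genes; bidirectional curve fit against DMSO baseline.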

Read-out in assay [10]: Glutathione S-Transferase (GSTA2), GSTA2 (gene 2939)
Description: LTEA_HepaRG_GSTA2: Life Technologies and Expression Analysis (LTEA) Assay for Glutathione S-Transferase (GSTA2) using HepaRG (AID 2283497). A digest of the protocol:
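GSTA2 transcript levels came from Fluidigm TaqMan qRT-PCR normalized to three housekeeping genes, fitted in both directions against DMSO. HepaRG cultures received chemicals for 48 h in serum-free induction medium (0.5% DMSO), 8 half-log concentrations up to 100 uM, duplicate.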

Read-out in assay [11]: Glutamate-cysteine ligase catalytic (GCLC), GCLC (gene 2729)
Description: LTEA_HepaRG_GCLC: Life Technologies and Expression Analysis (LTEA) Assay for Glutamate-cysteine ligase catalytic (GCLC) using HepaRG (AID 2283498). The essentials: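 Expression by TaqMan qRT-PCR, normalized to three housekeeping genes (ACTB, GAPDH, POLR2A), with up- or down-regulation fitted against DMSO. HepaRG cells dosed in duplicate for 48 h with 8 half-log concentrations up to 100 uM, vehicle 0.5% DMSO.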

Read-out in assay [12]: Heat shock 70 kDa protein 1 (HSPA1A), gene 3303
The experiment in a line: LTEA_HepaRG_HSPA1A: Life Technologies and Expression Analysis (LTEA) Assay for Heat shock 70 kDa protein 1 (HSPA1A) using HepaRG (AID 2283502). A digest of the protocol:
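Cells were plated and cultured for 48 h, then switched to serum-free induction medium. Chemicals were added at eight half-log concentrations up to 100 uM for 48 h. RNA was then isolated and HSPA1A measured by qRT-PCR with bidirectional curve fitting against DMSO.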

Read-out in assay [13]: Glutathione S-transferase M3 (GSTM3), GSTM3 (gene 2947)
The experiment in a line: LTEA_HepaRG_GSTM3: Life Technologies and Expression Analysis (LTEA) Assay for Glutathione S-transferase M3 (GSTM3) using HepaRG (AID 2283501). A digest of the protocol: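 qRT-PCR read-out of GSTM3 transcript, normalized to three housekeeping genes, from human HepaRG cells after 48 h chemical exposure. Eight-point half-log series, top 100 uM, 0.5% DMSO vehicle; gain or loss fitted relative to DMSO baseline.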

The source made the active and inactive calls. The calls were made as follows: active = hit-call score of the fitted dose curve at least 0.9, where 1 is the maximum; inactive = score below 0.9.

Sequence of Cytochrome P450 3A7 (Homo sapiens) (P24462 whole entry, looked up): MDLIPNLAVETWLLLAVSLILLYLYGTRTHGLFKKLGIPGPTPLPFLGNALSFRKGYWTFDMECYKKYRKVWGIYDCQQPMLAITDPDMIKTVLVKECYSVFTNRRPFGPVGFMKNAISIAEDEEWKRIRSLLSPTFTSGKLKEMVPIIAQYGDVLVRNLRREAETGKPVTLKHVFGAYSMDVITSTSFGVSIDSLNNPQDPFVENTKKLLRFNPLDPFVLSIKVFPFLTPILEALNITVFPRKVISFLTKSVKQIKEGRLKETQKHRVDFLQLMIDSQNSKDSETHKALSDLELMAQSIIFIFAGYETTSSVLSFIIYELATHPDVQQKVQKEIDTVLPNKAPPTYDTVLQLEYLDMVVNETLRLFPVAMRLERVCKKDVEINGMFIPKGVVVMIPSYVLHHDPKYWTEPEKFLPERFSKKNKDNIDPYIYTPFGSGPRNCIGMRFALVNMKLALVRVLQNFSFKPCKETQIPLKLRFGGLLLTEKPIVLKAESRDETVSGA
Sequence of Cytochrome P450 3A4 (Homo sapiens) (P08684 whole entry, looked up): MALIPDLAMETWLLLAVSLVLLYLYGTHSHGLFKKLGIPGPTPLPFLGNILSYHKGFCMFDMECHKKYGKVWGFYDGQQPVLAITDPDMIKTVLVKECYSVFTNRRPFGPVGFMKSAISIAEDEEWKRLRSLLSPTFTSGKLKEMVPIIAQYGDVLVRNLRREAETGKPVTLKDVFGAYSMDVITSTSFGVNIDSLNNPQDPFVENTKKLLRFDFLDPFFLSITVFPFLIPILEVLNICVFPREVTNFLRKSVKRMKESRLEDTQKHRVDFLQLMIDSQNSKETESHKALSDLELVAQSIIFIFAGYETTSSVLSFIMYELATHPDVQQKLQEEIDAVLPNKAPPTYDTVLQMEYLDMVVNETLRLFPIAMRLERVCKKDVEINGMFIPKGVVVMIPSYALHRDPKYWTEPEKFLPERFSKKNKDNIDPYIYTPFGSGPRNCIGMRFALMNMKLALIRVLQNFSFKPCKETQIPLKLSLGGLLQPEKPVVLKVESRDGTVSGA

With `Cc1[nH]c(=O)n(C(C)(C)C)c(=O)c1Cl`, the molecule was called inactive (with CYP2C8 (gene 1558); with CYP2C9 (gene 1559); with CYP4A11 (gene 1579); in assay [1]; in assay [2]; in assay [3]). The result in assay [4], in assay [5], in assay [6], in [7], in [8] and in assay [10] was inactive. The result in assay [11] and in assay [12] was inactive. In addition, the AC50 (as a rule, the concentration giving half of the maximal activity seen) is 37 µM (active) in the assay with CYP2E1 (gene 1571) and 18.8 µM (active) in assay [9].

Turning to `CC1(C)C(C=C(Cl)Cl)C1C(=O)OC(C#N)c1ccc(F)c(Oc2ccccc2)c1` (stereo not given), the AC50 in the assay with CYP2C8 (gene 1558) is 17.1 µM (active); with CYP2C9 (gene 1559), 14 µM (active); with CYP2E1 (gene 1571), 55.3 µM (active); in assay [1], 10.9 µM (active); in assay [3], 61.4 µM (active). Besides, the result (with CYP4A11 (gene 1579); in [2]; in [4]; in [5]; in assay [6]; in assay [7]) was inactive. Besides, the molecule was called inactive in assay [8], in assay [9], in [10], in assay [11] and in assay [12].

On to `COP(=O)(OC)OC=C(Cl)Cl`, for which the call (in the assay with CYP2C8 (gene 1558); in the assay with CYP2C9 (gene 1559); with CYP2E1 (gene 1571); with CYP4A11 (gene 1579); in assay [1]; in assay [2]) was inactive. The molecule was called inactive in [3], in assay [4], in [5], in assay [6], in [8] and in [9]. Also, the molecule was called inactive in assay [10], in [11] and in [12].

Take `CCc1ccc(C(=O)NN(C(=O)c2cc(C)cc(C)c2)C(C)(C)C)cc1`: the AC50 was 12.1 µM (active) with CYP2C8 (gene 1558); 42.4 µM (active) with CYP2E1 (gene 1571); 77.2 µM (active) in the assay with CYP4A11 (gene 1579); 3.75 µM (active) in assay [1]; 50 µM (active) in [4]; 12.1 µM (active) in [6]. The concentration at half-maximal activity (AC50) in [7] is 50 µM (active); in assay [8], 74.4 µM (active); in assay [9], 4.22 µM (active); in assay [12], 81.7 µM (active). Also, the molecule was called inactive (with CYP2C9 (gene 1559); in assay [2]; in assay [3]; in assay [5]; in assay [10]; in assay [11]).

For `O=[N+]([O-])c1c(Cl)c(Cl)c(Cl)c(Cl)c1Cl`, the outcome (with CYP2C8 (gene 1558); in the assay with CYP2C9 (gene 1559); in assay [1]; in assay [2]; in [3]; in assay [4]) was inactive. The molecule was called inactive in [5], in [6], in [8], in assay [9], in [10] and in [11]. Also, the result in assay [13] and in [12] was inactive. Also, the AC50 in the assay with CYP2E1 (gene 1571) is 34.3 µM (active); in [7], 50 µM (active).

As to `C#CCN1C(=O)COc2cc(F)c(N3C(=O)C4=C(CCCC4)C3=O)cc21`, the molecule was called inactive (with CYP2C8 (gene 1558); with CYP2C9 (gene 1559); in [2]; in assay [3]; in assay [5]; in assay [9]). For the same molecule, the outcome in [10], in assay [11] and in assay [12] was inactive. Further, the AC50 with CYP2E1 (gene 1571) was 26.1 µM (active); with CYP4A11 (gene 1579), 20.5 µM (active); in [1] it was 3.65 µM (active); in [4] it was 12 µM (active); in assay [6] it was 0.97 µM (active); in assay [7], 25.4 µM (active). Besides, in assay [8], the half-maximal activity concentration (AC50) is 16.1 µM (active).
